This note sets out measurements from article PMC7862700, “An all-to-all approach to the identification of sequence-specific readers for epigenetic DNA modifications on cytosine”.

Common to all, as to test: DAPPL (digital affinity profiling via proximity ligation, sequencing); 10 mM Tris-HCl pH 7.5, 50 mM NaCl, 1 mM DTT, 4% glycerol, room temperature, 30 min; GST-TFs on glutathione beads, 16-mer random dsDNA library, 0.1% formaldehyde crosslink after washing; high values mean tight binding
Details in all cases: protein: recombinant; tags: N-terminal GST; dsDNA, one strand shown

The target in assay [1] is T1, ERF (Homo sapiens, UniProt P50548 1-548).
T1 sequence: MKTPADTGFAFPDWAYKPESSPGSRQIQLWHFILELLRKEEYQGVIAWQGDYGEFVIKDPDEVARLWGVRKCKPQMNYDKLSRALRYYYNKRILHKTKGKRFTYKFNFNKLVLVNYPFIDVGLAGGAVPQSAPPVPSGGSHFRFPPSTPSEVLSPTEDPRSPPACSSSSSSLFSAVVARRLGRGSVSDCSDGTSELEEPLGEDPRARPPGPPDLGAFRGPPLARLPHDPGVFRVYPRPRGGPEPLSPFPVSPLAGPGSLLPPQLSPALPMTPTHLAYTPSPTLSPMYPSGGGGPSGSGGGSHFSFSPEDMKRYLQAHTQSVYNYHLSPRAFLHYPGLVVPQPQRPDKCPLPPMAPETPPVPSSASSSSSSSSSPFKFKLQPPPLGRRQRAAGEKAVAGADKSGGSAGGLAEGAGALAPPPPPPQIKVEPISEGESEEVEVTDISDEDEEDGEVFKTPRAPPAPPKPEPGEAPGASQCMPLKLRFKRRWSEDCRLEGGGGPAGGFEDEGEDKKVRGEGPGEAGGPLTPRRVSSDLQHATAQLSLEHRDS
The method, boiled down: (§1)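 A tag-only sample was pooled with DNA-barcoded human transcription factors that had been expressed in yeast as GST fusions and captured on glutathione beads. The pools were incubated for 30 min at room temperature with 200 nmole of a random double-stranded 16-mer DNA library in Tris/NaCl/DTT/glycerol buffer, then washed, crosslinked with 0.1% formaldehyde, proximity-ligated (BsaI/T4 ligase, 1 h, 37 °C), PCR-amplified and sequenced on an Illumina NextSeq500. Binding signal is each hexamer's read frequency for a factor divided by its frequency for the tag-only sample.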

Assay [2] deals with T2, ETV3L (Homo sapiens, UniProt Q6ZN32 1-361).
T2 sequence: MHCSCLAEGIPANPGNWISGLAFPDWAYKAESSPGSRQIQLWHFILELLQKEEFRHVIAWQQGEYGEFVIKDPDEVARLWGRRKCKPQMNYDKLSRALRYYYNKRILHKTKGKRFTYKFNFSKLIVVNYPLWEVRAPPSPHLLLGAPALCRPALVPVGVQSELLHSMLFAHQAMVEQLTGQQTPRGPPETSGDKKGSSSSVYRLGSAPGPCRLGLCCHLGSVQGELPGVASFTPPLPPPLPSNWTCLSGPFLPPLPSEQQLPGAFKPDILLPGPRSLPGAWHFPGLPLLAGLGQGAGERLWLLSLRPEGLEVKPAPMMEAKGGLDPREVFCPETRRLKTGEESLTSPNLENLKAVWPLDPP
The method, boiled down: as §1

Assay [3] has as its target T3, ETS2 (Homo sapiens, UniProt P15036 1-469).
T3 sequence: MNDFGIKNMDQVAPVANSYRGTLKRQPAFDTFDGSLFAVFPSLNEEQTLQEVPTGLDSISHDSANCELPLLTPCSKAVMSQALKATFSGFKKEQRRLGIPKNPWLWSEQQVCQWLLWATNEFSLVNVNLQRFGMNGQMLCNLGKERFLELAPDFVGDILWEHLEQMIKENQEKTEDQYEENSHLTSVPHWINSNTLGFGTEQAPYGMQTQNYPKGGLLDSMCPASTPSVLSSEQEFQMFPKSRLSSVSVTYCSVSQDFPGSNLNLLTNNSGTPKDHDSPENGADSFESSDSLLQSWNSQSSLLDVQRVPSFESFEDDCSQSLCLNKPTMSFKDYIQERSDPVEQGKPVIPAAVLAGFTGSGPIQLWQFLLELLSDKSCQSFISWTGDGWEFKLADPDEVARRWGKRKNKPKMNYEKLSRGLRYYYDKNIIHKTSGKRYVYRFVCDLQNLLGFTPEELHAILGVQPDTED
The method, boiled down: as §1

Assay [4] deals with T4, SPDEF (Homo sapiens, UniProt O95238 1-335).
T4 sequence: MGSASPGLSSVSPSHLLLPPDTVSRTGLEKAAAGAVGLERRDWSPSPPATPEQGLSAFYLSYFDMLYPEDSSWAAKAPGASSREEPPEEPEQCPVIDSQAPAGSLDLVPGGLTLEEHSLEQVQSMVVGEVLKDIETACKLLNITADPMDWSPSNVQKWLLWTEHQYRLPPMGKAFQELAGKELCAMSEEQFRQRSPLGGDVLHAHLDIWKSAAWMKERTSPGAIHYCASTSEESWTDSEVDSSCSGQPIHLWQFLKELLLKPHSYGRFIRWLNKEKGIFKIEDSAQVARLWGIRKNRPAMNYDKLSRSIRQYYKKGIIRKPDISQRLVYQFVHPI
Put shortly: as §1

Assay [5] has as its target T5, ETV7 (Homo sapiens, UniProt Q9Y603 1-341).
T5 sequence: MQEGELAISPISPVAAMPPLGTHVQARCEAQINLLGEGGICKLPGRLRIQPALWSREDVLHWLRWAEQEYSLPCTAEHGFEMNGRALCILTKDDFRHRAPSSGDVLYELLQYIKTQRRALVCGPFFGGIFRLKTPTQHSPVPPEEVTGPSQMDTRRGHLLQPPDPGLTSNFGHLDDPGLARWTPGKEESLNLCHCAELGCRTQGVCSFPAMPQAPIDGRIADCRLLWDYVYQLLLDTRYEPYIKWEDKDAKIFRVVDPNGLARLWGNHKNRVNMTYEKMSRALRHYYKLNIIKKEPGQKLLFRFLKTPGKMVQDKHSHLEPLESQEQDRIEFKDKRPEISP
The method, boiled down: as §1

Assay [6] deals with T6, ELF5 (Homo sapiens, UniProt Q9UKW6-2 1-255).
T6 sequence: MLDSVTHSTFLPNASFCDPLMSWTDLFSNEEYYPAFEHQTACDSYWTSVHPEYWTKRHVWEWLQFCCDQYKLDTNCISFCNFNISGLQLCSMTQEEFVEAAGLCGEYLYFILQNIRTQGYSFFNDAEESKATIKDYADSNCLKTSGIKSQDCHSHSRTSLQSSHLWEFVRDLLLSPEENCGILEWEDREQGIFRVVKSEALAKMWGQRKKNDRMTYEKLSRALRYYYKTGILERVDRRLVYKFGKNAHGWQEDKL
The method, boiled down: as §1

Assay [7] concerns the target T7, ETV3 (Homo sapiens, UniProt P41162-2 1-143).
T7 sequence: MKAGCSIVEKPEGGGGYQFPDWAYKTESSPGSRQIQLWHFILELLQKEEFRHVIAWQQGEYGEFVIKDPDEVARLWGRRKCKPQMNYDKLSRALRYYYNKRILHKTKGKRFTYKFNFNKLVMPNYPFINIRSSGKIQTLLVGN
Put shortly:
as §1

The target of assay [8] is ETV6 (Homo sapiens, UniProt P41212 1-452). Put shortly: as §1
Sequence of ETV6 (P41212 whole entry): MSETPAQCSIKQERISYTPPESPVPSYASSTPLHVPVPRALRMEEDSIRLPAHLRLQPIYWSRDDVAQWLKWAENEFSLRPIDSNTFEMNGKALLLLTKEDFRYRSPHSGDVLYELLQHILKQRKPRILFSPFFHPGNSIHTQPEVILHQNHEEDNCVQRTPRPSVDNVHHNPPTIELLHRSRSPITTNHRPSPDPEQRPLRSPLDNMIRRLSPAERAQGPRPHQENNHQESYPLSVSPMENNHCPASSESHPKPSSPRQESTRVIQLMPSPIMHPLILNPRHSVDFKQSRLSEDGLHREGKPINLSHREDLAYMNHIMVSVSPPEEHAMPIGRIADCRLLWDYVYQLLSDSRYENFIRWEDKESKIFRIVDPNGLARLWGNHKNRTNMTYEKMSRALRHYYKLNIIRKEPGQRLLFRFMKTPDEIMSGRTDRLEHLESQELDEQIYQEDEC

As for CTAAAG, the binding signal in assay [1] was 1.44 fold enrichment (6-mer frequency, TF over GST control); in assay [2], 1.33 fold enrichment (6-mer frequency, TF over GST control); in assay [3] it was 1.32 fold enrichment (6-mer frequency, TF over GST control); in assay [4], 1.26 fold enrichment (6-mer frequency, TF over GST control); in assay [5], 1.35 fold enrichment (6-mer frequency, TF over GST control); in assay [6], 1.33 fold enrichment (6-mer frequency, TF over GST control). In addition, the binding signal was 1.36 fold enrichment (6-mer frequency, TF over GST control) in assay [7] and 1.23 fold enrichment (6-mer frequency, TF over GST control) in assay [8].
Turning to AACACC, the binding signal in assay [1] is 1.15 fold enrichment (6-mer frequency, TF over GST control); in assay [2] it was 1.15 fold enrichment (6-mer frequency, TF over GST control); in assay [3], 1.13 fold enrichment (6-mer frequency, TF over GST control); in assay [4], 1.15 fold enrichment (6-mer frequency, TF over GST control); in assay [5], 1.13 fold enrichment (6-mer frequency, TF over GST control); in assay [6], 1.09 fold enrichment (6-mer frequency, TF over GST control). The binding signal in assay [7] is 1.13 fold enrichment (6-mer frequency, TF over GST control); in assay [8] it was 1.06 fold enrichment (6-mer frequency, TF over GST control).
With TGATTT, the binding signal in assay [1] is 1.17 fold enrichment (6-mer frequency, TF over GST control); in assay [2], 1.29 fold enrichment (6-mer frequency, TF over GST control); in assay [3] it was 1.28 fold enrichment (6-mer frequency, TF over GST control); in assay [4], 1.21 fold enrichment (6-mer frequency, TF over GST control); in assay [5] it was 1.24 fold enrichment (6-mer frequency, TF over GST control); in assay [6], 1.23 fold enrichment (6-mer frequency, TF over GST control). The binding signal in assay [7] was 1.24 fold enrichment (6-mer frequency, TF over GST control); in assay [8] it was 1.23 fold enrichment (6-mer frequency, TF over GST control).
For GGACAT, the binding signal is 1.12 fold enrichment (6-mer frequency, TF over GST control) in assay [1]; 1.13 fold enrichment (6-mer frequency, TF over GST control) in assay [2]; 1.18 fold enrichment (6-mer frequency, TF over GST control) in assay [3]; 1.43 fold enrichment (6-mer frequency, TF over GST control) in assay [4]; 1.23 fold enrichment (6-mer frequency, TF over GST control) in assay [5]; 1.24 fold enrichment (6-mer frequency, TF over GST control) in assay [6]. Further, the binding signal is 1.23 fold enrichment (6-mer frequency, TF over GST control) in assay [7] and 1.18 fold enrichment (6-mer frequency, TF over GST control) in assay [8].
With ACTACA, the binding signal in assay [1] is 1.13 fold enrichment (6-mer frequency, TF over GST control); in assay [2] it was 1.22 fold enrichment (6-mer frequency, TF over GST control); in assay [3] it was 1.15 fold enrichment (6-mer frequency, TF over GST control); in assay [4] it was 1.28 fold enrichment (6-mer frequency, TF over GST control); in assay [5] it was 1.11 fold enrichment (6-mer frequency, TF over GST control); in assay [6], 1.24 fold enrichment (6-mer frequency, TF over GST control). Also, the binding signal in assay [7] was 1.19 fold enrichment (6-mer frequency, TF over GST control); in assay [8] it was 1.19 fold enrichment (6-mer frequency, TF over GST control).
Regarding GTTTCA, the binding signal in assay [1] is 1.35 fold enrichment (6-mer frequency, TF over GST control); in assay [2], 1.35 fold enrichment (6-mer frequency, TF over GST control); in assay [3], 1.34 fold enrichment (6-mer frequency, TF over GST control); in assay [4] it was 1.22 fold enrichment (6-mer frequency, TF over GST control); in assay [5] it was 1.21 fold enrichment (6-mer frequency, TF over GST control); in assay [6], 1.35 fold enrichment (6-mer frequency, TF over GST control). In addition, the binding signal in assay [7] was 1.3 fold enrichment (6-mer frequency, TF over GST control); in assay [8], 1.21 fold enrichment (6-mer frequency, TF over GST control).
For AATCCG, the binding signal was 1.5 fold enrichment (6-mer frequency, TF over GST control) in assay [1]; 1.6 fold enrichment (6-mer frequency, TF over GST control) in assay [2]; 1.7 fold enrichment (6-mer frequency, TF over GST control) in assay [3]; 2.04 fold enrichment (6-mer frequency, TF over GST control) in assay [4]; 1.51 fold enrichment (6-mer frequency, TF over GST control) in assay [5]; 1.74 fold enrichment (6-mer frequency, TF over GST control) in assay [6]. Moreover, the binding signal was 1.66 fold enrichment (6-mer frequency, TF over GST control) in assay [7] and 1.49 fold enrichment (6-mer frequency, TF over GST control) in assay [8].
